This test is described as follows: NCI Yeast Anticancer Drug Screen. Data for the bub3 strain (AID 167). The following applies: S. cerevisiae bub3 mutant strain, hits give high values. The procedure:
Growth inhibition of yeast strains with defined genetic alterations is measured as a screen for potential anti-cancer activity. Selected strains with alterations in DNA damage repair or cell cycle control were exposed to compounds and growth inhibition was measured relative to vehicle treated controls. The strain used in this assay is bub3

Setting [1] is: at 5.0 µM (retest, dose inferred, filed as 0.5).
Setting [2] is: at 50.0 µM (retest, dose inferred, filed as 5.0).

About 79,000 compounds went through this panel and 15% of them were active in at least one assay; those are over-represented in the sample as a whole. Unmarked numbers belong to inactive results. Calls of active or inactive are those of the source. Cut-off read from the data, not from the text of the source: active = growth inhibition above about 70%; inactive = the rest.

Consider `CN(Nc1ccc(Cl)cc1)c1ccc(Cl)cc1`, for which the growth inhibition by setting is: under setting [1], 9%; under setting [2], 97% (active); (at 50.0 µM) 77% (active).

As to `N#CC1=CN(Cc2ccccc2)C(C#Cc2ccccc2)C=C1` (configuration not stated), the growth inhibition is -2% under setting [1], 0% under setting [2] and 91% (active) (at 50.0 µM).

For `O=C(O)c1ccccc1SC(Sc1ccccc1C(=O)O)c1cccc(Cl)c1`, the growth inhibition is 9% under setting [1], 97% (active) under setting [2] and 81.5% (active) (at 50.0 µM).

For `O=C(Nc1cccc(C(F)(F)F)c1)c1cc(Br)cc(Br)c1O`, the growth inhibition under setting [1] is 44%, the growth inhibition under setting [2] is 83% (active) and the growth inhibition (at 50.0 µM) was 69.3%.

Consider `O=C1CCCC2c3ccccc3NC12` (configuration not stated), for which the growth inhibition is, setting by setting: under setting [1], -68%; under setting [2], -75%; (at 50.0 µM) -17.9%.

On to `NC1=NC2=C(CCCC2)C(c2cccs2)S1` (configuration not stated), for which the growth inhibition is, setting by setting: under setting [1], 38%; under setting [2], 74% (active); (at 50.0 µM) 61.7%.

For `CCCCCCCCCCCCNC(=O)OCC(C)O` (configuration not stated) (tested in a mixture with another compound), the growth inhibition is, setting by setting: under setting [1], 84% (active); under setting [2], 74% (active); (at 50.0 µM) 99.4% (active).

As to `O=c1c2cc3ccccc3cc2c(=O)n2n1CC=CC2`, the growth inhibition is 2% under setting [1], -1% under setting [2] and -0.8% (at 50.0 µM).

With `CCOC(=O)CCC(=O)Oc1ccc2c(c1OC(=O)CCC(=O)OCC)C(=O)c1ccccc1C2=O`, the growth inhibition is, setting by setting: under setting [1], 8%; under setting [2], 96% (active); (at 50.0 µM) 60.5%.

With `CS(=O)(=O)C(c1nc2nnc(NC(=O)Nc3ccc(Cl)cc3)n2[nH]c1=O)c1nc2nnc(NC(=O)Nc3ccc(Cl)cc3)n2[nH]c1=O`, the growth inhibition reads like this: under setting [1], -41%; under setting [2], 19%; (at 50.0 µM) 71.3% (active).

With `COc1ccc(C2=C(Cl)C(=O)N(c3ccccc3Cl)C(=O)C2(Cl)Cl)cc1`, the growth inhibition was 0% under setting [1], 97% (active) under setting [2] and 97.1% (active) (at 50.0 µM).

As for `O=C(O)C1(Cc2ccc3c(c2)CCC3)Cc2ccccc2C1=O` (configuration not stated), the growth inhibition was -7% under setting [1], -7% under setting [2] and 90.2% (active) (at 50.0 µM).

Take `CN1CCCC1c1cccc(Br)c1` (configuration not stated): the growth inhibition was -69% under setting [1], 54% under setting [2] and -8.55% (at 50.0 µM).

For the molecule `O=CNC(CCCC(=O)O)Cc1cc2ccccc2c2ccccc12` (configuration not stated), the growth inhibition was -8% under setting [1], -4% under setting [2] and 94.8% (active) (at 50.0 µM).

These data come from PubChem BioAssay (NCI).
